Experiment in all cases: yeast three-hybrid, YBZ-1, SC-Leu-His + 0.5 mM 3-AT, 4 days
Common to all, as to conditions: tags: N-Gal4 AD-HA kept; label: inside an RPR1-promoter hybrid RNA with tandem MS2 sites; ssRNA

Assay [1] concerns the target PUM1 PUF domain R5-RRA (Homo sapiens, UniProt Q14671 828-1176, C1007R;Q1011A). In outline:
(§1)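 The interaction score is the log change in variant frequency from input to selection. Scores were computed in log2 with a pseudocount of 1 for absent variants, using Illumina sequencing of PCR-amplified repeat regions. The input came from four days on SC-Leu and the selection from four days on SC-Leu-His + 0.5 mM 3-AT. The cells were strain YBZ-1 (LexA–MS2 coat fusion, HIS3 reporter) co-expressing Pumilio-1 PUF domain libraries and matching RNA elements from a centromeric plasmid.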

Assay [2] has as its target PUM1 PUF domain R5-LFS (Homo sapiens, UniProt Q14671 828-1176, C1007L;R1008F;Q1011S). An outline of the steps: as §1
The target in assay [3] is PUM1 PUF domain R5-MRD (Homo sapiens, UniProt Q14671 828-1176, C1007M;Q1011D). An outline of the steps: as §1
In assay [4] the target is PUM1 PUF domain R8-RHD (Homo sapiens, UniProt Q14671 828-1176, N1122R;Y1123H;Q1126D). In outline:
as §1

Assay [5] has as its target PUM1 PUF domain R4-GQS (Homo sapiens, UniProt Q14671 828-1176, N971G;H972Q;Q975S). An outline of the steps:
as §1

Assay [6] concerns the target PUM1 PUF domain R5-GLR (Homo sapiens, UniProt Q14671 828-1176, C1007G;R1008L;Q1011R). In outline: as §1
In assay [7] the target is PUM1 PUF domain R4-EFD (Homo sapiens, UniProt Q14671 828-1176, N971E;H972F;Q975D). An outline of the steps: as §1
Assay [8] has as its target T1, PUM1 PUF domain R6-SYR (Homo sapiens, UniProt Q14671 828-1176, N1043S;Q1047R).
T1 sequence: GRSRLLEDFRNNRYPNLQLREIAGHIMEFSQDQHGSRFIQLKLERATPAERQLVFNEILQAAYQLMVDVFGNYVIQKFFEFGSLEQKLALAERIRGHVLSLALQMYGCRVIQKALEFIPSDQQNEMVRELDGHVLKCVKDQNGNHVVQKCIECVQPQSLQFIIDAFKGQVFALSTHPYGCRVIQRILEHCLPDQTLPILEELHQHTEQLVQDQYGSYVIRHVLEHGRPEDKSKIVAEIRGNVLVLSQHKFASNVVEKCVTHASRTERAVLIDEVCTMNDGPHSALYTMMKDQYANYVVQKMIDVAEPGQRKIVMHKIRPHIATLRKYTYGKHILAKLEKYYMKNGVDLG
An outline of the steps: as §1

Assay [9] addresses PUM1 PUF domain R5-LYL (Homo sapiens, UniProt Q14671 828-1176, C1007L;R1008Y;Q1011L). In outline: as §1
Assay [10] deals with PUM1 PUF domain R1-KWC (Homo sapiens, UniProt Q14671 828-1176, S863K;R864W;Q867C). In outline:
as §1

The target of assay [11] is PUM1 PUF domain R7-GSV (Homo sapiens, UniProt Q14671 828-1176, S1079G;N1080S;E1083V). In outline:
as §1

The target of assay [12] is PUM1 PUF domain R7-QPG (Homo sapiens, UniProt Q14671 828-1176, S1079Q;N1080P;E1083G). An outline of the steps: as §1
The target in assay [13] is PUM1 PUF domain R3-KSR (Homo sapiens, UniProt Q14671 828-1176, C935K;R936S;Q939R). In outline:
as §1

In assay [14] the target is PUM1 PUF domain R5-KRY (Homo sapiens, UniProt Q14671 828-1176, C1007K;Q1011Y). In outline:
as §1

Assay [15] has as its target PUM1 PUF domain R5-RLT (Homo sapiens, UniProt Q14671 828-1176, C1007R;R1008L;Q1011T). An outline of the steps:
as §1

The target in assay [16] is PUM1 PUF domain R5-TGR (Homo sapiens, UniProt Q14671 828-1176, C1007T;R1008G;Q1011R). In outline: as §1
The target of assay [17] is T2, PUM1 PUF domain R6-YRI (Homo sapiens, UniProt Q14671 828-1176, N1043Y;Y1044R;Q1047I).
T2 sequence: T1 sequence with S216Y, Y217R, R220I
In outline:
as §1

Assay [18] concerns the target T3, PUM1 PUF domain R6-KWG (Homo sapiens, UniProt Q14671 828-1176, N1043K;Y1044W;Q1047G).
T3 sequence: T1 sequence with S216K, Y217W, R220G
An outline of the steps: as §1

The target of assay [19] is PUM1 PUF domain R2-AKP (Homo sapiens, UniProt Q14671 828-1176, N899A;Y900K;Q903P). In outline:
as §1

For assay [20], the target named is PUM1 PUF domain R1-RFC (Homo sapiens, UniProt Q14671 828-1176, S863R;R864F;Q867C). An outline of the steps:
as §1

Positions count from the first letter of the chain named.

As for “GGCUAGAACUAGUGGAUCCCCCGGCGCCCGGCGGCUCGAGCCCGGGUAAGUGUGAAUAGUCUGCAUGCCGCCGGGCGCCAUGCCUGCAGGUCGACUCUAGAAAACAUG”, the binding signal in [1] is 1.09 log2 enrichment (interaction score); in assay [2] it was 1.48 log2 enrichment (interaction score).
In the case of “GGCUAGAACUAGUGGAUCCCCCGGCGCCCGGCGGCUCGAGCCCGGGUAAGUGUUAAUAGUCUGCAUGCCGCCGGGCGCCAUGCCUGCAGGUCGACUCUAGAAAACAUG”, the binding signal in assay [3] is 2.48 log2 enrichment (interaction score); in assay [2], 1.78 log2 enrichment (interaction score).
For “GGCUAGAACUAGUGGAUCCCCCGGCGCCCGGCGGCUCGAGCCCGGGUAAGCGUAAAUAGUCUGCAUGCCGCCGGGCGCCAUGCCUGCAGGUCGACUCUAGAAAACAUG”, the binding signal in [4] was 5.28 log2 enrichment (interaction score).
Turning to “GGCUAGAACUAGUGGAUCCCCCGGCGCCCGGCGGCUCGAGCCCGGGUAAGUGUAAAUAGUCUGCAUGCCGCCGGGCGCCAUGCCUGCAGGUCGACUCUAGAAAACAUG”, the binding signal in assay [5] was 2.47 log2 enrichment (interaction score); in [6], 1.61 log2 enrichment (interaction score); in assay [7], 2.17 log2 enrichment (interaction score); in assay [3] it was 2.65 log2 enrichment (interaction score); in [1] it was 1.06 log2 enrichment (interaction score); in [2], 2.29 log2 enrichment (interaction score). In addition, the results for the binding signal in assay [8] and in [9] were 6.46 log2 enrichment (interaction score) and 2.85 log2 enrichment (interaction score), respectively.
For “GGCUAGAACUAGUGGAUCCCCCGGCGCCCGGCGGCUCGAGCCCGGGUAAGUGUAAAUUGUCUGCAUGCCGCCGGGCGCCAUGCCUGCAGGUCGACUCUAGAAAACAUG”, the binding signal in [10] was 3.86 log2 enrichment (interaction score).
On to “GGCUAGAACUAGUGGAUCCCCCGGCGCCCGGCGGCUCGAGCCCGGGUAAGUUUAAAUAGUCUGCAUGCCGCCGGGCGCCAUGCCUGCAGGUCGACUCUAGAAAACAUG”, for which the results for the binding signal in [11] and in [12] were 2.83 log2 enrichment (interaction score) and 4.67 log2 enrichment (interaction score), respectively.
With “GGCUAGAACUAGUGGAUCCCCCGGCGCCCGGCGGCUCGAGCCCGGGUAAGUGUAAGUAGUCUGCAUGCCGCCGGGCGCCAUGCCUGCAGGUCGACUCUAGAAAACAUG”, the binding signal in assay [13] is 1.19 log2 enrichment (interaction score).
Turning to “GGCUAGAACUAGUGGAUCCCCCGGCGCCCGGCGGCUCGAGCCCGGGUAAGUGCAAAUAGUCUGCAUGCCGCCGGGCGCCAUGCCUGCAGGUCGACUCUAGAAAACAUG”, the binding signal in assay [8] was 6.87 log2 enrichment (interaction score).
As to “GGCUAGAACUAGUGGAUCCCCCGGCGCCCGGCGGCUCGAGCCCGGGUAAGUGUACAUAGUCUGCAUGCCGCCGGGCGCCAUGCCUGCAGGUCGACUCUAGAAAACAUG”, the binding signal in assay [7] was 2.47 log2 enrichment (interaction score).
As to “GGCUAGAACUAGUGGAUCCCCCGGCGCCCGGCGGCUCGAGCCCGGGUAAGUGUAAUUAGUCUGCAUGCCGCCGGGCGCCAUGCCUGCAGGUCGACUCUAGAAAACAUG”, the binding signal in [13] was 4.1 log2 enrichment (interaction score).
Take “GGCUAGAACUAGUGGAUCCCCCGGCGCCCGGCGGCUCGAGCCCGGGUAAGUGUCAAUAGUCUGCAUGCCGCCGGGCGCCAUGCCUGCAGGUCGACUCUAGAAAACAUG”: the binding signal in assay [14] was 4.04 log2 enrichment (interaction score); in [6] it was 2.62 log2 enrichment (interaction score); in assay [15], 2.62 log2 enrichment (interaction score); in assay [16], 5.8 log2 enrichment (interaction score); in assay [1], 4.67 log2 enrichment (interaction score).
In the case of “GGCUAGAACUAGUGGAUCCCCCGGCGCCCGGCGGCUCGAGCCCGGGUAAGUGAAAAUAGUCUGCAUGCCGCCGGGCGCCAUGCCUGCAGGUCGACUCUAGAAAACAUG”, the binding signal in assay [17] is 3.61 log2 enrichment (interaction score); in assay [18], 5.8 log2 enrichment (interaction score).
“GGCUAGAACUAGUGGAUCCCCCGGCGCCCGGCGGCUCGAGCCCGGGUAAGUGUAAAGAGUCUGCAUGCCGCCGGGCGCCAUGCCUGCAGGUCGACUCUAGAAAACAUG”: in [19], the binding signal is 3.58 log2 enrichment (interaction score).
In the case of “GGCUAGAACUAGUGGAUCCCCCGGCGCCCGGCGGCUCGAGCCCGGGUAAGUGUAAAUCGUCUGCAUGCCGCCGGGCGCCAUGCCUGCAGGUCGACUCUAGAAAACAUG”, the binding signal in assay [20] was 3.46 log2 enrichment (interaction score).

(Values after publication PMC8384837, “Expanding the binding specificity for RNA recognition by a PUF domain”.)
